# Assay results taken from PubChem BioAssay (EPA / NIEHS).
# A structure can be active in one record and inactive in another. Active and inactive are the calls of the source. The calls were made as follows: active = hit-call score of the fitted dose curve at least 0.9, where 1 is the maximum; inactive = score below 0.9.
# Target: Transcription factor E2F1 (Homo sapiens) (UniProt Q01094)
# Experiment: ATG_E2F_CIS: Attagene CIS-FACTORIAL HepG2 Assay for human E2F Transcription Factor 1 (AID 2282935)
# Conditions: HepG2 Attagene cis-reporter, E2F reporter RNA transcripts; actives raise or lower the signal
# Outline: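 First, HepG2 cells were transfected with reporter transcription units. Next, they were dosed for 24 h. Then RNA was isolated, converted to cDNA, PCR-amplified, FAM-labeled, HpaI-digested and analyzed by capillary electrophoresis.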
# Transcription factor E2F1 (Homo sapiens), sequence (Q01094 whole entry, looked up): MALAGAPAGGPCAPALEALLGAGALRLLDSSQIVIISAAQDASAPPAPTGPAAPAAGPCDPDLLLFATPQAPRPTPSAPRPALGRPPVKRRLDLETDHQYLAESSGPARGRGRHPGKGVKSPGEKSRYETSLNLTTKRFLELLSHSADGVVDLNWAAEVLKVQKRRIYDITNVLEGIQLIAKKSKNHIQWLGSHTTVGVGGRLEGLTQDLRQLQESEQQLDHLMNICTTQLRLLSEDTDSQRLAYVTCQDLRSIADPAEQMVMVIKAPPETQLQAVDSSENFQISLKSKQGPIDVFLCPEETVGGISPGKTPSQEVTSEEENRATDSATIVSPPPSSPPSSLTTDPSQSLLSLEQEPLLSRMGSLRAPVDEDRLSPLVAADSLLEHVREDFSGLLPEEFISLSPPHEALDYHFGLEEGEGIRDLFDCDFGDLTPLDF
Compound,outcome,AC50
CC(=O)OCC(COC(C)=O)OC(C)=O,inactive,
Cc1ccc(C(C)(C)C)c(O)c1,inactive,
CCCCC(CC)COC(=O)CCCCCCCC(=O)OCC(CC)CCCC (stereo not given),inactive,
S=c1[nH]c2ccccc2s1,inactive,
CCCC(=O)O,inactive,
O=C(NS(=O)(=O)/C=C/c1cccs1)c1ccc(F)cc1Br,inactive,
O=C(O)c1cccnc1,inactive,
COC(=O)[C@H]1[C@H]2C[C@@H]3c4[nH]c5cc(OC)ccc5c4CCN3C[C@H]2C[C@@H](OC(=O)c2cc(OC)c(OC)c(OC)c2)[C@@H]1OC,inactive,
CC(C)(O)c1ccc(CNC(=O)c2cccnc2Oc2ccc(F)cc2)cc1,inactive,
CC(C)COC(=O)CCCCC(=O)OCC(C)C,inactive,
CN(C)CCCN(C)CCCN(C)C,inactive,
O=C(O)CN(CC(=O)O)CC(=O)O,inactive,
Oc1ccccc1O,inactive,
CCCCOC(=O)CCCCC(=O)OCCCC,inactive,
CC(N)=O,inactive,
Cc1occc(=O)c1O,inactive,
CC(=O)[C@@]1(O)CC[C@H]2[C@@H]3CCC4=CC(=O)CC[C@]4(C)[C@H]3CC[C@@]21C,inactive,
NC=O,inactive,
CC(=O)CC(c1ccccc1)c1c(O)c2ccccc2oc1=O (stereo not given),inactive,
CC1=C(C)S(=O)(=O)CCS1(=O)=O,inactive,
CC(C)OC(=O)C(C)(C)Oc1ccc(C(=O)c2ccc(Cl)cc2)cc1,inactive,
O=C(N[C@@H](c1ccccc1)[C@@H]1CCCCN1)c1cccc(C(F)(F)F)c1Cl,inactive,
CCc1cc(C2=C(C(=O)O)N(c3ccccc3C(F)(F)F)S(=O)(=O)c3ccccc32)cc2c1OCO2,inactive,
Oc1ccc(O)cc1,inactive,
CC(=O)O[C@]1(C(C)=O)CC[C@H]2[C@@H]3C=C(Cl)C4=CC(=O)[C@@H]5C[C@@H]5[C@]4(C)[C@H]3CC[C@@]21C,inactive,145 µM (active)
CC(C)c1cccc(C(C)C)c1NC(=O)NS(=O)(=O)c1cc(C(C)(C)O)co1,inactive,
O=C(Oc1ccccc1)c1cccc(C(=O)Oc2ccccc2)c1,inactive,
Cn1cnc2c1c(=O)[nH]c(=O)n2C,inactive,
O=C1CCCCC1,inactive,
